39 targets from the supplement of paper PMC12067093, “Discovery and optimisation of a covalent ligand for TRIM25 and its application to targeted protein ubiquitination” (Chemical Science, 2025) can be followed below.

About 21,000 targets were measured; listed, in parts, are those with the largest changes and a random draw of the rest.
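Further: competitive chemoproteomic profiling in live THP-1 cells with an iodoacetamide desthiobiotin (IA-DTB) probe, comparing probe-labelled peptide intensities in compound-treated cells against DMSO-treated controls.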

UniProt P50148, sequence (P50148 whole entry, looked up): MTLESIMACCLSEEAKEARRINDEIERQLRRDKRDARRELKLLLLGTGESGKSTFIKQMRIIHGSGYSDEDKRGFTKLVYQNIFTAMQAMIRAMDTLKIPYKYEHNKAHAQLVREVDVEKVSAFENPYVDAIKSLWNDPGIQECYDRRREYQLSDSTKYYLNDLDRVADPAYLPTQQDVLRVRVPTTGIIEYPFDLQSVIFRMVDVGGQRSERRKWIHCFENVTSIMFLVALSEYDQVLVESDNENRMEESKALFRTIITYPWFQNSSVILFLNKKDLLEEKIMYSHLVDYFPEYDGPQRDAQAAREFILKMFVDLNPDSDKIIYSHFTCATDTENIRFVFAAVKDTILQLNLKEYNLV
UniProt Q14C86, sequence (Q14C86 whole entry, looked up): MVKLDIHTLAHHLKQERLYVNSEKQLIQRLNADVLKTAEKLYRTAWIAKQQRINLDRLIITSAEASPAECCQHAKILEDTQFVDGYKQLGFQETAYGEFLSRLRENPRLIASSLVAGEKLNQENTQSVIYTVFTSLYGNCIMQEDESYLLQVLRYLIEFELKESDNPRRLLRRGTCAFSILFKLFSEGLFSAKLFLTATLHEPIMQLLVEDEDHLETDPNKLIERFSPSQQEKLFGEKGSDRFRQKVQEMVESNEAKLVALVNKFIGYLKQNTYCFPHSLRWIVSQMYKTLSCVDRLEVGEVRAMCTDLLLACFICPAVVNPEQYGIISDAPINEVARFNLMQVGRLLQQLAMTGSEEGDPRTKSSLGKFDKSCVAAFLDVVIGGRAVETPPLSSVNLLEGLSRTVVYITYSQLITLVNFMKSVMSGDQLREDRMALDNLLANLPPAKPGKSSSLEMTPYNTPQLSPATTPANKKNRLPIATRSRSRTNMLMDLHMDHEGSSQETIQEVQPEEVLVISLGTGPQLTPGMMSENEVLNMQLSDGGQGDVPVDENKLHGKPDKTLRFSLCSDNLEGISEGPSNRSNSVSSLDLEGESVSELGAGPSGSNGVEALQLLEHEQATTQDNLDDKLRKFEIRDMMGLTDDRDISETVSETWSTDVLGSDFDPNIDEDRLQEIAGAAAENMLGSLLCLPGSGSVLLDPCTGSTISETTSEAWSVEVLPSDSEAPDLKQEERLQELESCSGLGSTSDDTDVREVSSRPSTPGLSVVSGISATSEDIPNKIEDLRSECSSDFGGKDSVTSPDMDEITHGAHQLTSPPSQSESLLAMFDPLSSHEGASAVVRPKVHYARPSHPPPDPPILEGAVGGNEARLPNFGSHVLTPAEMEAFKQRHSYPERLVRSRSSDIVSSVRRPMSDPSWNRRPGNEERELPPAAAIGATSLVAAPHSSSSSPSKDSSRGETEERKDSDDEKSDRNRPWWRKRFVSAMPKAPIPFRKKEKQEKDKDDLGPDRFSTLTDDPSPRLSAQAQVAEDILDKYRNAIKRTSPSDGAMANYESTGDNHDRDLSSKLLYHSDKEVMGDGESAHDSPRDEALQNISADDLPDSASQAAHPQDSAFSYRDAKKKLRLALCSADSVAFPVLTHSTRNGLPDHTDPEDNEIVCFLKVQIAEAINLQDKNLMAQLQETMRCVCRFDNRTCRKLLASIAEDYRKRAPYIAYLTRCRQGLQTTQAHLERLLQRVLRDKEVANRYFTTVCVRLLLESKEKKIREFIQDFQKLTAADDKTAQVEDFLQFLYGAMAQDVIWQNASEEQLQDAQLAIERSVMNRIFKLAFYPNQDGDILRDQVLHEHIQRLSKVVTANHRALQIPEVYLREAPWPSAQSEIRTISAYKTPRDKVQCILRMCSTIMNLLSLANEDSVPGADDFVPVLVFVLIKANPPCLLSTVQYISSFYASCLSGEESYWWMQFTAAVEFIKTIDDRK
UniProt Q9UKJ3, sequence (Q9UKJ3 whole entry, looked up): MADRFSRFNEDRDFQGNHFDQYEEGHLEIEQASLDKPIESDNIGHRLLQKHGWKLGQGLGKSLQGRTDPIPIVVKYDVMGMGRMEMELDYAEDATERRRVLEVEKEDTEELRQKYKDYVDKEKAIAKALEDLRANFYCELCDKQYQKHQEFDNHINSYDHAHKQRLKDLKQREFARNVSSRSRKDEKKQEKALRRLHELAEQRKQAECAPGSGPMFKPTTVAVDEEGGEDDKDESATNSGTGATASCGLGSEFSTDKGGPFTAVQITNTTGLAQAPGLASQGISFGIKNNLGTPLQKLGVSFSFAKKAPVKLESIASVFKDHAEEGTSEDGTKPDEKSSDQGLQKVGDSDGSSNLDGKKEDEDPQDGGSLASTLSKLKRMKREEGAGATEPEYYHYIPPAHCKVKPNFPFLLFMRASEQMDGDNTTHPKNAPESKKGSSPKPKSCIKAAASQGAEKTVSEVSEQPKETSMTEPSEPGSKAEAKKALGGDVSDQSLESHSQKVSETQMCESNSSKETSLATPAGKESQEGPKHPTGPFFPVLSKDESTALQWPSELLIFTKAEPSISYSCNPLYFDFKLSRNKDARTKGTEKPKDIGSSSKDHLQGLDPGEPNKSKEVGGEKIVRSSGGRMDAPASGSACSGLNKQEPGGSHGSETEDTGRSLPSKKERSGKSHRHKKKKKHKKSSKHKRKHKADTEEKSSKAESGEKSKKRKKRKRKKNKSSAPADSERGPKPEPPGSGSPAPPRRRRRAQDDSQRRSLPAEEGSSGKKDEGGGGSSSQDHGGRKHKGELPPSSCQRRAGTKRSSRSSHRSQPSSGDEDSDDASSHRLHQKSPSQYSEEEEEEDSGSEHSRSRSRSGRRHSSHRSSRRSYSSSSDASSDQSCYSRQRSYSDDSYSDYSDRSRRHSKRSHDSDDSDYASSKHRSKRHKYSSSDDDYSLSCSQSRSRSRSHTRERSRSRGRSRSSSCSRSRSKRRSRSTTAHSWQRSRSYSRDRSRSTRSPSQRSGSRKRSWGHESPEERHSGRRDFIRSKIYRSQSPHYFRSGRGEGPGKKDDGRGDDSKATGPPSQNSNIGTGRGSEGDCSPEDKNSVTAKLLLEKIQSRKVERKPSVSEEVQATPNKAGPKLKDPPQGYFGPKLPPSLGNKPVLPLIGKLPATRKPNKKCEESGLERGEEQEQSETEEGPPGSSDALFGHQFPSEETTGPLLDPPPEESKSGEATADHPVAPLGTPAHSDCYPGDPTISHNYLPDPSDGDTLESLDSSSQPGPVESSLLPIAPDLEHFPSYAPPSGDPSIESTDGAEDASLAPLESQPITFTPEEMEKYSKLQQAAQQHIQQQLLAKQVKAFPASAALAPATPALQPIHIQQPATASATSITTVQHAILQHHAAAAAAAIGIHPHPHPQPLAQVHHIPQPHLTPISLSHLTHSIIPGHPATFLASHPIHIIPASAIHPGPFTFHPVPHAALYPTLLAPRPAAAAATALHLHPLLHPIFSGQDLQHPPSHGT
UniProt Q9Y5Q9, sequence (Q9Y5Q9 whole entry, looked up): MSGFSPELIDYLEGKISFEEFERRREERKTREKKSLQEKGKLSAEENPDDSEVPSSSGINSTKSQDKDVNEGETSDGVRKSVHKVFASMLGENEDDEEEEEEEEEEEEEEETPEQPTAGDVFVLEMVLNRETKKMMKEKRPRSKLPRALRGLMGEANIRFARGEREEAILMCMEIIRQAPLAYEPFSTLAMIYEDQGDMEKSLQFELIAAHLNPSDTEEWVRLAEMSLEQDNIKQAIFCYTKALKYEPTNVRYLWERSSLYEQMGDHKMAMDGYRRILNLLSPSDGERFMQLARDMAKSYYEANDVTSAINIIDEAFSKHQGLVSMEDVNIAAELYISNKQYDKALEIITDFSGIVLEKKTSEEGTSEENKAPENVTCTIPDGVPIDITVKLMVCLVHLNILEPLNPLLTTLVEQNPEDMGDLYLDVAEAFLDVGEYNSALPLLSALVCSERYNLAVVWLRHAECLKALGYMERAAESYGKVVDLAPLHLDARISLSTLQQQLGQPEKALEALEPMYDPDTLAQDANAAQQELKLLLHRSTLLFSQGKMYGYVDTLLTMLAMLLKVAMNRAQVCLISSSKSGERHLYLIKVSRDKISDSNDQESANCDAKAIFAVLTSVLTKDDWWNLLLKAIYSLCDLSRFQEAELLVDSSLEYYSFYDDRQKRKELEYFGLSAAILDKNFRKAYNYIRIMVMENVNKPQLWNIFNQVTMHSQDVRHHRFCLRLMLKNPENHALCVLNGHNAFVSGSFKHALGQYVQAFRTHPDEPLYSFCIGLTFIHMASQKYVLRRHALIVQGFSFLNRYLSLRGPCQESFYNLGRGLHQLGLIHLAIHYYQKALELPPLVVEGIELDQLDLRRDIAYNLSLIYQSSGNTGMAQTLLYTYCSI
UniProt P04406, sequence (P04406 whole entry, looked up): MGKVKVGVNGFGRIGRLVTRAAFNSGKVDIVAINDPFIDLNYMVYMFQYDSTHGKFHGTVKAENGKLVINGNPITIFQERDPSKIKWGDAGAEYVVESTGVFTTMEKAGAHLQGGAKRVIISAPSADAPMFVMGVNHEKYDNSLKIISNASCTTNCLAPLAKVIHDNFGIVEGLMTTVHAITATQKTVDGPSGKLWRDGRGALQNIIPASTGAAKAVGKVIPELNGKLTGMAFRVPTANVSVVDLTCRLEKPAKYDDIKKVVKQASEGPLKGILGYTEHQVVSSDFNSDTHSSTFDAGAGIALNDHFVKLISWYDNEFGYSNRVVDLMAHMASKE
UniProt Q00403, sequence (Q00403 whole entry, looked up): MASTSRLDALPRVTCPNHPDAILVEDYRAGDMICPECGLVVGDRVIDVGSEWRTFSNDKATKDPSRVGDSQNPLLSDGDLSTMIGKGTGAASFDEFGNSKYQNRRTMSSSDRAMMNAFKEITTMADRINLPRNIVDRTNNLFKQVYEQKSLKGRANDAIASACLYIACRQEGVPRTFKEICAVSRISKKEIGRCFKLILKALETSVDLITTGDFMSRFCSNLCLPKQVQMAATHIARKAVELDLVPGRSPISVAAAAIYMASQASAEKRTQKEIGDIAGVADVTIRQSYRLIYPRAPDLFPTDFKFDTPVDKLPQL

Compound in the first assay: CC1Cc2ccccc2N1C(=O)C1CCCN(C1)C(=O)CCl (mixture of isomers) [TRIM25 ligand 11 (diastereomer mixture)]
The assay is described as follows: probe-labelled cysteine peptide fold change vs DMSO (competition) (log2 fold change); higher = less target engagement (more negative = stronger competition). As to conditions: 10 µM; THP-1; incubation time: 4 h.
Turning to HAT1_O14929_168_ADMTCR (UniProt O14929), the “probe-labelled cysteine peptide fold change” value was 0.0223.
Consider “HADHA_P40939_349_ALMGLYHGQVLCKK (UniProt P40939)”, for which the “probe-labelled cysteine peptide fold change” value is -0.452.
Same read-out and setting: the result for “GCLM_P48507_72_EFPDVLECTVSHAVEK (UniProt P48507)” reads 0.0379; that for “GCLC_P48506_295_GYVSDIDCR (UniProt P48506)”, 0.0316.
On the same count and under the same terms, under “GNAI2_P04899_287_ITHSPLTICFPEYTGANKYDEAASYIQSK (UniProt P04899)” stands -0.134; under “GPATCH8_Q9UKJ3_795_HKGELPPSSCQR (UniProt Q9UKJ3)”, -0.186.
The same measure, in the same setting: the result for “HADHA_P40939_97+110_PGCFIAGADINMLAACK (UniProt P40939)” reads -0.0879; that for “HMGCL_P35914_141_NINCSIEESFQR (UniProt P35914)”, 0.0699; that for “HNRNPAB_Q99729_224_KFHTVSGSKCEIK (UniProt Q99729)”, -0.654.
With “GDI2_P50395_302_VICILSHPIK (UniProt P50395)”, the “probe-labelled cysteine peptide fold change” value is -0.0268.
The same measure, in the same setting: the result for “GTF2B_Q00403_37_AGDMICPECGLVVGDR (UniProt Q00403)” reads 0.000693.
Consider “GMPS_P49915_456_VICAEEPYICK (UniProt P49915)”, for which the “probe-labelled cysteine peptide fold change” value came to 0.0291.
The same measure, in the same setting: under “GAPVD1_Q14C86_293_TLSCVDRLEVGEVR (UniProt Q14C86)” stands 0.185; under “H2AFY_O75367_276_FVIHCNSPVWGADKCEELLEK (UniProt O75367)”, -0.321.
On the same count and under the same terms, under “HSPBP1_Q9NZL4_269_GTLCSMGMVQQLVALVR (UniProt Q9NZL4)” stands 0.0217; under “HGD_Q93099_180_MLVQPNEICVIQR (UniProt Q93099)”, 0.479.
The same measure, in the same setting: under “HADH_Q16836_211_ALGKHPVSCK (UniProt Q16836)” stands -0.647.
For the target “GPT2_Q8TD30_281_CIEDVIHFAWEEK (UniProt Q8TD30)”, the “probe-labelled cysteine peptide fold change” value amounted to 0.213.
On the same count and under the same terms, under “GART_P22102_941_GSNAHEQALETGVTVTGCTVHFVAEDVDAGQIILQEAVPVKR (UniProt P22102)” stands -0.0918; under “HNRNPM_P52272_676_DKFNECGHVLYADIK (UniProt P52272)”, -0.633; under “HARS_P12081_379_KVPCVGLSIGVER (UniProt P12081)”, -0.0416.
On the same count and under the same terms, the result for “HDGF_P51858_108_KSCVEEPEPEPEAAEGDGDKK (UniProt P51858)” reads -0.541; that for “HPCAL1_P37235_185_LLQCDPSSASQF<|>HPCA_P84074_185_LLQCDPSSASQF (UniProt P84074+P37235)”, 0.00885.
Same read-out and setting: the result for “HSPA14_Q0VDF9_394_ENLLVEDSLMIECSAR (UniProt Q0VDF9)” reads -0.368; that for “GATM_P50440_131_KAVAEIEEMCNILK (UniProt P50440)”, -0.271.
As to “GCN1_Q92616_2136_LGTPDEQLEMANCQAVILSVEDDTGHR (UniProt Q92616)”, the “probe-labelled cysteine peptide fold change” value came out at 0.097.
Still for that read-out and setting: the result for “GSTCD_Q8NEC7_571_EHMILCR (UniProt Q8NEC7)” reads 0.0436; that for “GSDMD_P57764_268_CLHNFLTDGVPAEGAFTEDFQGLRAEVETISK (UniProt P57764)”, 0.377; that for “GNAQ_P50148_144_SLWNDPGIQECYDR (UniProt P50148)”, -0.0686.
Still for that read-out and setting: under “GTPBP1_O00178_515_YQAMVHCGSIR (UniProt O00178)” stands -0.0472; under “GEMIN4_P57678_210_LRSDPDACPTMPLLAMLLR (UniProt P57678)”, -0.252.
On the same count and under the same terms, the result for “HK2_P52789_133_GSGTQLFDHIAECLANFMDK (UniProt P52789)” reads 0.165; that for “HSPA2_P54652_191_GCAGGEK (UniProt P54652)”, -0.0761; that for “GTF3C3_Q9Y5Q9_810_GPCQESFYNLGR (UniProt Q9Y5Q9)”, 0.136.
In the case of “GAPDH_P04406_247_VPTANVSVVDLTCRLEK (UniProt P04406)”, the “probe-labelled cysteine peptide fold change” value was -0.778.
Regarding “HSPA4_P34932_213_NVVFVDMGHSAYQVSVCAFNR (UniProt P34932)”, the “probe-labelled cysteine peptide fold change” value amounted to 0.1.
On the same count and under the same terms, under “HNRNPA3_P51991_64_WGTLTDCVVMRDPQTKR (UniProt P51991)” stands -0.717; under “GART_P22102_93_SAGVQCFGPTAEAAQLESSK (UniProt P22102)”, 0.0151; under “GALNT1_Q10472_482_TDDLCLDVSK (UniProt Q10472)”, 0.0604.

Staying with this assay, now noted: 50 µM; THP-1; incubation time: 4 h.
Take HAT1_O14929_168_ADMTCR (UniProt O14929): the “probe-labelled cysteine peptide fold change” value turned out to be 0.0285.
The same measure, in the same setting: the result for “HADHA_P40939_349_ALMGLYHGQVLCKK (UniProt P40939)” reads -0.365.
Still for that read-out and setting: under “GCLM_P48507_72_EFPDVLECTVSHAVEK (UniProt P48507)” stands 0.0286.
For “GCLC_P48506_295_GYVSDIDCR (UniProt P48506)”, the “probe-labelled cysteine peptide fold change” value is 0.199.
On to “GNAI2_P04899_287_ITHSPLTICFPEYTGANKYDEAASYIQSK (UniProt P04899)”, for which the “probe-labelled cysteine peptide fold change” value is -0.103.
Same read-out and setting: under “GPATCH8_Q9UKJ3_795_HKGELPPSSCQR (UniProt Q9UKJ3)” stands -0.0452.
The same measure, in the same setting: the result for “HADHA_P40939_97+110_PGCFIAGADINMLAACK (UniProt P40939)” reads 0.186; that for “HMGCL_P35914_141_NINCSIEESFQR (UniProt P35914)”, 0.161.
Still for that read-out and setting: under “HNRNPAB_Q99729_224_KFHTVSGSKCEIK (UniProt Q99729)” stands -0.0882; under “GDI2_P50395_302_VICILSHPIK (UniProt P50395)”, -0.00641.
As to “GTF2B_Q00403_37_AGDMICPECGLVVGDR (UniProt Q00403)”, the “probe-labelled cysteine peptide fold change” value is 0.073.
Same read-out and setting: under “GMPS_P49915_456_VICAEEPYICK (UniProt P49915)” stands 0.0222.
Same read-out and setting: the result for “GAPVD1_Q14C86_293_TLSCVDRLEVGEVR (UniProt Q14C86)” reads 0.128; that for “H2AFY_O75367_276_FVIHCNSPVWGADKCEELLEK (UniProt O75367)”, -0.0894; that for “HSPBP1_Q9NZL4_269_GTLCSMGMVQQLVALVR (UniProt Q9NZL4)”, 0.156.
Still for that read-out and setting: the result for “HGD_Q93099_180_MLVQPNEICVIQR (UniProt Q93099)” reads 0.382; that for “HADH_Q16836_211_ALGKHPVSCK (UniProt Q16836)”, -0.601.
For the target “GPT2_Q8TD30_281_CIEDVIHFAWEEK (UniProt Q8TD30)”, the “probe-labelled cysteine peptide fold change” value turned out to be 0.0432.
Same read-out and setting: the result for “GART_P22102_941_GSNAHEQALETGVTVTGCTVHFVAEDVDAGQIILQEAVPVKR (UniProt P22102)” reads 0.156; that for “HNRNPM_P52272_676_DKFNECGHVLYADIK (UniProt P52272)”, -0.474; that for “HARS_P12081_379_KVPCVGLSIGVER (UniProt P12081)”, -0.0375.
With “HDGF_P51858_108_KSCVEEPEPEPEAAEGDGDKK (UniProt P51858)”, the “probe-labelled cysteine peptide fold change” value was -0.677.
For “HPCAL1_P37235_185_LLQCDPSSASQF<|>HPCA_P84074_185_LLQCDPSSASQF (UniProt P84074+P37235)”, the “probe-labelled cysteine peptide fold change” value is -0.0604.
The same measure, in the same setting: under “HSPA14_Q0VDF9_394_ENLLVEDSLMIECSAR (UniProt Q0VDF9)” stands -0.17; under “GATM_P50440_131_KAVAEIEEMCNILK (UniProt P50440)”, -0.2; under “GCN1_Q92616_2136_LGTPDEQLEMANCQAVILSVEDDTGHR (UniProt Q92616)”, -0.0335.
On to “GSTCD_Q8NEC7_571_EHMILCR (UniProt Q8NEC7)”, for which the “probe-labelled cysteine peptide fold change” value turned out to be 0.126.
Still for that read-out and setting: under “GSDMD_P57764_268_CLHNFLTDGVPAEGAFTEDFQGLRAEVETISK (UniProt P57764)” stands 0.487; under “GNAQ_P50148_144_SLWNDPGIQECYDR (UniProt P50148)”, -0.0854.
The same measure, in the same setting: under “GTPBP1_O00178_515_YQAMVHCGSIR (UniProt O00178)” stands 0.0726.
On the same count and under the same terms, the result for “GEMIN4_P57678_210_LRSDPDACPTMPLLAMLLR (UniProt P57678)” reads -0.0506; that for “HK2_P52789_133_GSGTQLFDHIAECLANFMDK (UniProt P52789)”, -0.083.
For “HSPA2_P54652_191_GCAGGEK (UniProt P54652)”, the “probe-labelled cysteine peptide fold change” value was -0.123.
On the same count and under the same terms, the result for “GTF3C3_Q9Y5Q9_810_GPCQESFYNLGR (UniProt Q9Y5Q9)” reads 0.284; that for “GAPDH_P04406_247_VPTANVSVVDLTCRLEK (UniProt P04406)”, -0.389; that for “HSPA4_P34932_213_NVVFVDMGHSAYQVSVCAFNR (UniProt P34932)”, 0.0909.
Same read-out and setting: under “HNRNPA3_P51991_64_WGTLTDCVVMRDPQTKR (UniProt P51991)” stands -0.524; under “GART_P22102_93_SAGVQCFGPTAEAAQLESSK (UniProt P22102)”, -0.0827.
Same read-out and setting: the result for “GALNT1_Q10472_482_TDDLCLDVSK (UniProt Q10472)” reads 0.00641.
